# Data taken from PubChem BioAssay (EPA / NIEHS).
# Some compounds were tested as several samples or in several runs, with calls that do not always agree. The source made the active and inactive calls. Rule for the calls: active = hit-call score of the fitted dose curve at least 0.9, where 1 is the maximum; inactive = score below 0.9.
# What was measured:
# [1] = read-out: Interleukin 17F (IL17F), IL17F (gene 112744); test: BSK_BT_xIL17F: BioMAP Diversity Plus: BT Assay for Interleukin 17F (IL17F) Biomarker Activity (AID 2284243); conditions: primary human B cells with PBMC
# Procedure, shortened: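 Luminex readout of IL-17F secretion, 24 h; cells: human B cells with PBMC; positive-direction analysis, DMSO control.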
# [2] = read-out: Actin alpha 1 (ACTA1), ACTA1 (gene 58); test: BSK_MyoF_ACTA1: BioMAP Diversity Plus: MyoF Assay for Actin alpha 1 (ACTA1) Biomarker Activity (AID 2284244); conditions: primary human lung fibroblasts
# Procedure, shortened: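 alpha-SMA levels read by ELISA against DMSO baseline, 24 h post-dose, in primary human lung fibroblasts. Parallel cultures stained with 0.1% SRB after 10% TCA fixation (560 nm) to flag overt cytotoxicity.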
# [3] = read-out: Interleukin 2 (IL2), IL2 (gene 3558); test: BSK_BT_xIL2: BioMAP Diversity Plus: BT Assay for Interleukin 2 (IL2) Biomarker Activity (AID 2284245); conditions: primary human B cells with PBMC
# Procedure, shortened: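 Secreted IL-2 was read by Luminex xMAP from B cells co-cultured with PBMC (human primary) 24 h post-dosing; activity was analysed as gain of signal relative to DMSO vehicle.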
# [4] = read-out: Basic fibroblast growth factor (bFGF), FGF2 (gene 2247); test: BSK_MyoF_bFGF: BioMAP Diversity Plus: MyoF Assay for Basic fibroblast growth factor (bFGF) Biomarker Activity (AID 2284246); conditions: primary human lung fibroblasts
# Procedure, shortened: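 bFGF was measured by ELISA in primary human lung fibroblasts 24 h after chemical addition. Signal was analysed as positive-direction change relative to DMSO baseline.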
# [5] = read-out: Collagen IV, COL4A1 (gene 1282); test: BSK_MyoF_CollagenIV: BioMAP Diversity Plus: MyoF Assay for Collagen IV Biomarker Activity (AID 2284247); conditions: primary human lung fibroblasts
# Procedure, shortened: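 Collagen IV quantified by ELISA in human lung fibroblast cultures 24 h after chemical treatment, with DMSO as baseline. Parallel SRB staining (0.1% SRB after TCA fixation, 560 nm) flags overt cytotoxicity.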
# [6] = read-out: Monokine induced gamma interferon (MIG), CXCL9 (gene 4283); test: BSK_KF3CT_MIG: BioMAP Diversity Plus: KF3CT Assay for Monokine induced gamma interferon (MIG) Biomarker Activity (AID 2284248); conditions: primary human keratinocytes with fibroblasts
# Procedure, shortened: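 MIG in dosed human skin co-cultures was measured by ELISA at 24 h, relative to DMSO.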
# [7] = read-out: Vascular cell adhesion molecule 1 (VCAM1), VCAM1 (gene 7412); test: BSK_BF4T_VCAM1: BioMAP Diversity Plus: BF4T Assay for Vascular cell adhesion molecule 1 (VCAM1) Biomarker Activity (AID 2284249); conditions: primary human bronchial epithelial cells with fibroblasts
# Procedure, shortened: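 Cell-surface VCAM-1 quantified by ELISA after 24 h chemical exposure of human bronchial epithelial/dermal fibroblast co-cultures, with SRB staining in parallel wells for cytotoxicity; DMSO baseline, positive-direction fitting.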
# [8] = read-out: Collagen I, COL1A1 (gene 1277); test: BSK_hDFCGF_CollagenI: BioMAP Diversity Plus: hDFCGF Assay for Collagen I Biomarker Activity (AID 2284250); conditions: primary human foreskin fibroblasts
# Procedure, shortened: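 Collagen I quantified by ELISA 24 h after chemical dosing of human dermal fibroblast primary cells, with parallel SRB staining (0.1%, TCA-fixed, 560 nm) for overt cytotoxicity.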
# [9] = read-out: Interferon-inducible T-cell alpha chemoattractant (ITAC), CXCL11 (gene 6373); test: BSK_hDFCGF_ITAC: BioMAP Diversity Plus: hDFCGF Assay for Interferon-inducible T-cell alpha chemoattractant (ITAC) Biomarker Activity (AID 2284251); conditions: primary human foreskin fibroblasts
# Procedure, shortened: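 Chemical dosing of primary human foreskin fibroblast cultures preceded ELISA measurement of I-TAC at 24 h. Response was analysed in the positive direction using DMSO as baseline, while parallel SRB staining measured cytotoxicity.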
# [10] = read-out: Plasminogen activator inhibitor-1 (PAI1), SERPINE1 (gene 5054); test: BSK_KF3CT_PAI1: BioMAP Diversity Plus: KF3CT Assay for Plasminogen activator inhibitor-1 (PAI1) Biomarker Activity (AID 2284252); conditions: primary human keratinocytes with fibroblasts
# Procedure, shortened: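 PAI-1 levels quantified by ELISA after 24 h compound exposure of primary human skin keratinocytes co-cultured with fibroblasts. Activity is the gain relative to DMSO; cytotoxicity tracked in parallel cultures via SRB staining.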
# [11] = read-out: Monocyte Chemoattractant Protein-1 (MCP1), CCL2 (gene 6347); test: BSK_IMphg_MCP1: BioMAP Diversity Plus: IMphg Assay for Monocyte Chemoattractant Protein-1 (MCP1) Biomarker Activity (AID 2284253); conditions: primary human endothelial cells with macrophages
# Procedure, shortened: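 ELISA readout of MCP-1 at 24 hours in IMphg co-cultures of venular endothelial cells and macrophages, normalised to DMSO; parallel cultures stained with sulforhodamine B for overt cytotoxicity.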
# [12] = read-out: Interleukin-8 (IL8), CXCL8 (gene 3576); test: BSK_KF3CT_IL8: BioMAP Diversity Plus: KF3CT Assay for Interleukin-8 (IL8) Biomarker Activity (AID 2284254); conditions: primary human keratinocytes with fibroblasts
# Procedure, shortened: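 Using parallel SRB-stained cultures to flag overt toxicity, the study quantified IL-8 by ELISA in human keratinocyte–foreskin fibroblast co-cultures 24 h after dosing, with DMSO as negative control and baseline.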
# [13] = read-out: Macrophage Inflammatory Protein-1 Alpha (MIP1a), CCL3 (gene 6348); test: BSK_IMphg_MIP1a: BioMAP Diversity Plus: IMphg Assay for Macrophage Inflammatory Protein-1 Alpha (MIP1a) Biomarker Activity (AID 2284255); conditions: primary human endothelial cells with macrophages
# Procedure, shortened: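 MIP-1a protein levels were quantified by ELISA after 24 h treatment of human endothelial cell–macrophage co-cultures, compared with DMSO. Parallel cultures were fixed with TCA and stained with 0.1% SRB to gauge overt cytotoxicity.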
# [14] = read-out: Plasminogen activator inhibitor-1 (PAI1), SERPINE1 (gene 5054); test: BSK_MyoF_PAI1: BioMAP Diversity Plus: MyoF Assay for Plasminogen activator inhibitor-1 (PAI1) Biomarker Activity (AID 2284256); conditions: primary human lung fibroblasts;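 for outcome: PAI-1 protein level measured by ELISA in fibroblast cultures; PAI-1 read 24 h after compound addition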
# Procedure, shortened: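 In this multiplexed primary-cell system, fibroblasts from human lung received compound for 24 h before ELISA detection of PAI-1; overt toxicity was checked by SRB (0.1%, TCA-fixed, 560 nm) in parallel wells.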
# CD69, CD69 (gene 969) = test: BSK_IMphg_CD69: BioMAP Diversity Plus: IMphg Assay for CD69 Biomarker Activity (AID 2284257); conditions: primary human endothelial cells with macrophages
# Procedure, shortened: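 Readout is ELISA for CD69 in primary human venular endothelial cell/macrophage co-culture, taken at 24 h post-dosing. SRB staining of parallel cultures gauged overt cytotoxicity; signal increase versus DMSO defined activity.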
# [15] = read-out: Eotaxin 3, CCL26 (gene 10344); test: BSK_BF4T_Eotaxin3: BioMAP Diversity Plus: BF4T Assay for Eotaxin 3 Biomarker Activity (AID 2284258); conditions: primary human bronchial epithelial cells with fibroblasts
# Procedure, shortened: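 ELISA measurement of Eotaxin-3 after 24 h chemical exposure in a bronchial epithelial/dermal fibroblast co-culture, with DMSO as baseline. Parallel SRB staining (0.1% SRB after 10% TCA fixation, 560 nm) flagged overt cytotoxicity.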
# [16] = read-out: Monocyte Chemoattractant Protein-1 (MCP1), CCL2 (gene 6347); test: BSK_BF4T_MCP1: BioMAP Diversity Plus: BF4T Assay for Monocyte Chemoattractant Protein-1 (MCP1) Biomarker Activity (AID 2284259); conditions: primary human bronchial epithelial cells with fibroblasts
# Procedure, shortened: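 MCP-1 ELISA readout taken 24 h after dosing in the BF4T system (bronchial epithelial cells plus dermal fibroblasts). Parallel SRB total-protein staining flagged cytotoxicity; DMSO served as baseline, positive fitting direction.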
# [17] = read-out: Intercellular Adhesion Molecule 1 (ICAM1), ICAM1 (gene 3383); test: BSK_BF4T_ICAM1: BioMAP Diversity Plus: BF4T Assay for Intercellular Adhesion Molecule 1 (ICAM1) Biomarker Activity (AID 2284260); conditions: primary human bronchial epithelial cells with fibroblasts
# Procedure, shortened: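 ICAM-1 levels measured by ELISA after 24 h chemical treatment of bronchial epithelial cell/dermal fibroblast co-cultures, read against DMSO baseline. Overt cytotoxicity checked in parallel cultures by sulforhodamine B staining.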
smiles,measurement,setting,value
O=C(O)C(F)(F)C(F)(F)F,outcome,[1],inactive
same,outcome,[2],inactive
same,outcome,[3],inactive
same,outcome,[4],inactive
same,outcome,[5],inactive
same,outcome,[6],inactive
same,outcome,[7],inactive
same,outcome,[8],inactive
same,outcome,[9],inactive
same,outcome,[10],inactive
same,outcome,[11],inactive
same,outcome,[12],inactive
same,outcome,[13],inactive
same,outcome,[14],inactive
same,outcome,"CD69, CD69 (gene 969)",inactive
same,outcome,[15],inactive
same,AC50,[16],48 µM (active)
same,outcome,[16],inactive
same,outcome,[17],inactive
CCc1ccc(C(c2ccc(CC)cc2)C(Cl)Cl)cc1,AC50,[1],29.7 µM (active)
same,AC50,[2],7.07 µM (active)
same,AC50,[3],30.3 µM (active)
same,AC50,[4],28.9 µM (active)
same,outcome,[5],inactive
same,AC50,[14],31.1 µM (active)
O[Si](c1ccccc1)(c1ccccc1)c1ccccc1,AC50,[1],32.6 µM (active)
same,AC50,[2],20 µM (active)
same,AC50,[3],31.3 µM (active)
same,outcome,[4],inactive
same,outcome,[5],inactive
same,AC50,[14],20 µM (active)
CO[Si](OC)(c1ccccc1)c1ccccc1,outcome,[1],inactive
same,AC50,[2],30.8 µM (active)
same,outcome,[3],inactive
same,outcome,[4],inactive
same,outcome,[5],inactive
same,AC50,[14],30.5 µM (active)
C=CC(F)(F)C(F)(F)C(F)(F)C(F)(F)C(F)(F)C(F)(F)C(F)(F)C(F)(F)F,outcome,[1],inactive
same,outcome,[2],inactive
same,outcome,[3],inactive
same,outcome,[4],inactive
same,outcome,[5],inactive
same,outcome,[6],inactive
same,outcome,[8],inactive
same,outcome,[9],inactive
same,outcome,[10],inactive
same,outcome,[11],inactive
same,outcome,[12],inactive
same,outcome,[14],inactive
same,outcome,"CD69, CD69 (gene 969)",inactive
same,outcome,[15],inactive
same,outcome,[16],inactive
same,outcome,[17],inactive
FC(F)(F)C(F)(F)CNCC(F)(F)C(F)(F)F,outcome,[1],inactive
same,outcome,[2],inactive
same,outcome,[3],inactive
same,outcome,[4],inactive
same,outcome,[5],inactive
same,outcome,[6],inactive
same,outcome,[8],inactive
same,outcome,[9],inactive
same,outcome,[10],inactive
same,outcome,[11],inactive
same,outcome,[12],inactive
same,outcome,[14],inactive
same,outcome,"CD69, CD69 (gene 969)",inactive
same,outcome,[15],inactive
same,outcome,[16],inactive
same,outcome,[17],inactive
O=S(=O)(OCCOC(F)(F)F)C(F)(F)F,outcome,[1],inactive
same,outcome,[2],inactive
same,outcome,[3],inactive
same,outcome,[4],inactive
same,outcome,[5],inactive
same,outcome,[6],inactive
same,outcome,[8],inactive
same,outcome,[9],inactive
same,outcome,[10],inactive
same,outcome,[11],inactive
same,outcome,[12],inactive
same,outcome,[13],inactive
same,outcome,[14],inactive
same,outcome,"CD69, CD69 (gene 969)",inactive
same,outcome,[15],inactive
same,outcome,[16],inactive
same,outcome,[17],inactive
CS(C)(=O)=O,outcome,[1],inactive
same,outcome,[2],inactive
same,outcome,[3],inactive
same,outcome,[4],inactive
same,outcome,[5],inactive
same,outcome,[14],inactive
CCCCCCC(C)OC(=O)CCCCC(=O)OC(C)CCCCCC (stereo not drawn),outcome,[1],inactive
same,outcome,[2],inactive
same,outcome,[3],inactive
same,outcome,[4],inactive
same,outcome,[5],inactive
same,outcome,[14],inactive
